Data as given in the antibiotic and cytotoxicity screens of Wong et al. (2023).
The campaign covered roughly 39,000 compounds. About 3,300 (8.5%) were called active. Many of the other results were omitted from the sample, so actives are more common in it than they were.

system: HepG2; experiment: cytotoxicity call (relative viability < 0.9); conditions: 10 µM

SMILES | cytotoxicity call
C[C@@H]1CN([C@@H](C)CO)C(=O)c2cc(NC(=O)CCCN(C)C)ccc2O[C@@H]1CN(C)Cc1ccc(Oc2ccccc2)cc1 | active
COc1ccc(NC(=O)N(C)C[C@H]2OCCCC[C@@H](C)Oc3ccc(NC(=O)Nc4ccc(C(F)(F)F)cc4)cc3C(=O)N([C@H](C)CO)C[C@H]2C)cc1 | active
CC(=O)O[C@H]1CC[C@]2(C)[C@H]3CC[C@@]4(C)[C@H](c5ccoc5)OC(=O)[C@H]5O[C@]54[C@]3(C)[C@H](OC(C)=O)C[C@H]2C1(C)C | inactive
C[C@H](CO)N1C[C@H](C)[C@H](CN(C)S(=O)(=O)c2ccc(Cl)cc2)Oc2c(NC(=O)c3ccc(-c4nccs4)cc3)cccc2C1=O | active
C[C@@H]1CCCCO[C@@H](CN(C)C(=O)Nc2ccc(C(F)(F)F)cc2)[C@H](C)CN([C@@H](C)CO)C(=O)c2cc(NC(=O)NC3CCCCC3)ccc2O1 | inactive
Cc1ccc(S(=O)(=O)N(C)C[C@@H]2OCCCC[C@@H](C)Oc3ccc(NC(=O)c4ccccc4)cc3C(=O)N([C@@H](C)CO)C[C@H]2C)cc1 | inactive
C[C@H](CO)N1C[C@H](C)[C@H](CN(C)C(=O)Nc2cccc3ccccc23)Oc2ccc(NS(=O)(=O)c3cccs3)cc2CC1=O | inactive
C[C@H](CO)N1C[C@H](C)[C@@H](CN(C)S(=O)(=O)c2cccs2)Oc2ccc(NS(=O)(=O)c3cn(C)cn3)cc2CC1=O | inactive
CCc1c(C)[nH]c(N2CCOCC2)nc1=O | inactive
O=C(C[C@H]1CC[C@@H]2[C@H](COC[C@@H](O)CN2C(=O)Nc2ccc(Cl)c(Cl)c2)O1)NCc1ccc(Cl)c(Cl)c1 | inactive
COc1ccc(NC(=O)Nc2ccc3c(c2)C(=O)N([C@@H](C)CO)C[C@@H](C)[C@H](CN(C)Cc2ccc4c(c2)OCO4)OCCCC[C@@H](C)O3)cc1 | inactive
O=C(/C=C/c1ccccc1)C1CC1 | inactive
NC(=O)c1ccc[n+](C2OC(COP(=O)([O-])OP(=O)(O)OCC3OC(n4cnc5c(N)ncnc54)C(O)C3O)C(O)C2O)c1 (stereo not drawn) | inactive
O=C(Nc1cc(C(=O)Nc2ccc(S(=O)(=O)O)cc2S(=O)(=O)O)cc(C(=O)Nc2ccc(S(=O)(=O)O)cc2S(=O)(=O)O)c1)Nc1cc(C(=O)Nc2ccc(S(=O)(=O)O)cc2S(=O)(=O)O)cc(C(=O)Nc2ccc(S(=O)(=O)O)cc2S(=O)(=O)O)c1 | inactive
CCC[C@@H](O)C#Cc1cnc2c(c1)C(=O)N([C@H](C)CO)C[C@H](C)[C@H](CN(C)S(=O)(=O)c1ccccc1)O2 | inactive
C[C@H]1CCCCO[C@@H](CN(C)Cc2ccncc2)[C@@H](C)CN([C@@H](C)CO)C(=O)c2cc(NC(=O)Nc3ccccc3)ccc2O1 | inactive
C[C@H](CO)N1C[C@H](C)[C@@H](CN(C)CC2CC2)OCCCC[C@H](C)Oc2ccc(NC(=O)Nc3ccc(C(F)(F)F)cc3)cc2C1=O | inactive
C[C@@H]1CN([C@H](C)CO)C(=O)c2cc(NC(=O)Nc3ccc(F)cc3)ccc2O[C@@H](C)CCCCO[C@H]1CN(C)C(=O)Nc1ccccc1 | inactive
COc1ccc(S(=O)(=O)N[C@H]2CC[C@H](CC(=O)N3CCN(c4ccccc4)CC3)O[C@@H]2CO)cc1 | inactive
COc1ccc(NC(=O)N(C)C[C@@H]2OCCCC[C@H](C)Oc3ccc(NC(=O)Nc4ccc5c(c4)OCO5)cc3C(=O)N([C@@H](C)CO)C[C@H]2C)cc1 | inactive
C[C@H]1CN([C@@H](C)CO)C(=O)Cc2cc(NC(=O)CCCN(C)C)ccc2O[C@@H]1CN(C)C(=O)NC1CCCCC1 | inactive
C[C@H](CO)N1C[C@H](C)[C@@H](CN(C)Cc2cccc(F)c2)OCc2ccccc2-c2c(n(C)c3ccccc23)C1=O | inactive
C[C@H](CO)N1C[C@H](C)[C@H](CN(C)Cc2ccc(-c3ccccc3)cc2)Oc2ccc(NC(=O)Cc3cn(C)c4ccccc34)cc2C1=O | active

SMILES | cytotoxicity call
COCCOC(=O)N1C(=O)[C@@]2(c3cc(C#CC4=CCCCC4)ccc31)[C@H](c1ccc(OCCO)cc1)N1[C@H](c3ccccc3)[C@H](c3ccccc3)OC(=O)[C@H]1[C@@H]2C(=O)N1CCc2cc(OC)c(OC)cc2C1 | active
C[C@@H]1CN([C@H](C)CO)C(=O)Cc2cc(NC(=O)Cc3ccccc3)ccc2O[C@H]1CN(C)C(=O)Nc1ccc(C(F)(F)F)cc1 | inactive
C[C@H](CO)N1C[C@H](C)[C@H](CN(C)Cc2ccc(C(=O)O)cc2)OCCCC[C@H](C)Oc2ccc(NC(=O)c3ccccc3)cc2C1=O | inactive
C[C@H]1CN([C@@H](C)CO)C(=O)Cc2cc(NC(=O)Nc3cccc4ccccc34)ccc2O[C@H]1CN(C)C(=O)Nc1ccc(F)cc1 | inactive
C[C@@](Cc1ccccc1)(NC(=O)CN)c1ccccc1 | inactive
COCC#Cc1ccc2c(c1)O[C@@H](CN(C)S(=O)(=O)c1ccc(OC)cc1)[C@H](C)CN([C@H](C)CO)S2(=O)=O | inactive
Cn1c(=O)n2n(c1=O)[C@H](C1CC1)C=C1CN3[C@@H]([C@H](Cc4ccccc4)OC(=O)[C@@H]3Cc3ccc(-n4cc(CCC(=O)NO)nn4)cc3)[C@@H]12 | inactive
CC(C)NC(=O)Nc1ccc2c(c1)C(=O)N(C)[C@H]1CC[C@H](CC(=O)NCc3ccc(F)cc3)O[C@@H]1CO2 | inactive
C[C@@H]1CN([C@H](C)CO)C(=O)c2cc(NC(=O)Nc3cccc4ccccc34)ccc2O[C@H]1CN(C)CC1CCCCC1 | active
C[C@H](CO)N1C[C@H](C)[C@H](CN(C)CC2CC2)OCCCC[C@H](C)Oc2ccc(NC(=O)Nc3ccc(C(F)(F)F)cc3)cc2C1=O | active
C[C@H]1CN([C@@H](C)CO)C(=O)Cc2cc(NC(=O)Nc3ccc(F)cc3)ccc2O[C@H]1CN(C)Cc1ccc(Oc2ccccc2)cc1 | active
COc1ccccc1OCCNCC(O)COc1cccc2[nH]c3ccccc3c12.O=P(O)(O)O (stereo not drawn) | active
C=CC[C@@H](CC(=O)N[C@@H](CO)Cc1ccccc1)C(=O)NC[C@H](OC(=O)[C@@H](CC=C)Cc1ccc(F)cc1)c1ccccc1 | inactive
C[C@@H]1CN([C@H](C)CO)C(=O)c2cc(NC(=O)C3CCCCC3)ccc2O[C@@H](C)CCCCO[C@@H]1CN(C)S(=O)(=O)c1ccc(F)cc1 | inactive
O=C(O)C12CC(C1)C2 | inactive
COc1ccc(NC(=O)Nc2ccc3c(c2)C(=O)N([C@H](C)CO)C[C@H](C)[C@H](CN(C)Cc2ccc(-c4ccccc4)cc2)O3)cc1 | active
COc1ccc(S(=O)(=O)Nc2ccc3c(c2)C(=O)N([C@@H](C)CO)C[C@H](C)[C@H](CN(C)C(=O)NC(C)C)O3)cc1 | inactive
CN(Cn1[nH]c(=O)ccc1=O)c1ccccc1 | inactive
C[C@H](CO)N1C[C@H](C)[C@@H](CN(C)C(=O)Nc2cccc3ccccc23)OCCCC[C@H](C)Oc2ccc(NS(=O)(=O)c3ccccc3)cc2C1=O | inactive
COc1ccc(NC(=O)N[C@@H]2CC[C@@H](CCNC(=O)CN3CCOCC3)O[C@@H]2CO)cc1 | inactive
C[C@@H]1CCCCO[C@@H](CN(C)S(=O)(=O)c2cccs2)[C@@H](C)CN([C@@H](C)CO)C(=O)c2cc(NC(=O)Nc3ccc(F)cc3)ccc2O1 | inactive
COc1ccc(C=CC(=O)c2ccccc2)cc1 | active
O=C(C[C@H]1C[C@@H]2c3cc(NC(=O)Cc4ccncc4)ccc3O[C@@H]2[C@H](CO)O1)NCCN1CCCCC1 | inactive

SMILES | cytotoxicity call
C[C@@H]1CCCCO[C@H](CN(C)Cc2ccc(C(F)(F)F)cc2)[C@@H](C)CN([C@@H](C)CO)C(=O)c2cc(NC(=O)NC3CCCCC3)ccc2O1 | active
COc1ccc(NC(=O)Nc2ccc3c(c2)C(=O)N([C@H](C)CO)C[C@H](C)[C@H](CN(C)S(=O)(=O)c2ccc(C)cc2)OCCCC[C@@H](C)O3)cc1 | inactive
COc1ccc(S(=O)(=O)Nc2ccc3c(c2)C(=O)N([C@@H](C)CO)C[C@@H](C)[C@@H](CN(C)Cc2ccc4c(c2)OCO4)OCCCC[C@H](C)O3)cc1 | inactive
Nc1cccc(OCc2ccccc2)c1 | inactive
Cc1ccc(S(=O)(=O)N(C)C[C@@H]2OCCCC[C@@H](C)Oc3ccc(NC(=O)NC4CCCCC4)cc3C(=O)N([C@H](C)CO)C[C@@H]2C)cc1 | inactive
COc1ccccc1-c1cnc2c(c1)C(=O)N([C@@H](C)CO)C[C@@H](C)[C@@H](CN(C)C(=O)c1ccncc1)O2 | inactive
COCC#Cc1ccc2c(c1)O[C@H](CN(C)S(=O)(=O)c1ccc(OC)cc1)[C@@H](C)CN([C@H](C)CO)S2(=O)=O | inactive
C=CC[C@@H](CC(=O)N(CCO)Cc1ccccc1)C(=O)N[C@@H](COC(=O)[C@H](CC=C)CC(=O)OC(C)(C)C)Cc1c[nH]c2ccccc12 | inactive
CC(=O)Nc1ccc(OC(C)=O)cc1 | inactive
CO[C@@H](CN(C)S(=O)(=O)c1ccc(C)cc1)[C@H](C)CN([C@H](C)CO)S(=O)(=O)c1cccc(Cl)c1 | inactive
C[C@@H]1CN([C@H](C)CO)C(=O)c2cc(NC(=O)Nc3ccc(C(F)(F)F)cc3)ccc2O[C@@H]1CN(C)Cc1ccc(C(=O)Nc2ccccc2N)cc1 | active
COc1ccc(CN(C)C[C@H]2OCCCC[C@@H](C)Oc3ccc(NC(=O)Nc4ccc5c(c4)OCO5)cc3C(=O)N([C@@H](C)CO)C[C@H]2C)cc1 | inactive
CC(C)N(CCCNC(=O)Nc1ccc(C(C)(C)C)cc1)C[C@H]1O[C@@H](n2cnc3c(N)ncnc32)[C@@H](O)[C@H]1O | inactive
C[C@H](CO)N1C[C@H](C)[C@@H](CN(C)C(=O)CCC(F)(F)F)OCCCC[C@H](C)Oc2ccc(NC(=O)C3CCCCC3)cc2C1=O | inactive
O=C(C1=C[C@@H](C2CC2)C[C@@H](OCc2ccc(CO)cc2)O1)N1CCN(Cc2ccc3c(c2)OCO3)CC1 | inactive
COc1ccccc1CN1C(=O)c2ccccc2[C@](Cc2ccccc2I)(C(=O)NC2CC2)[C@@H]1c1ccc(CO)cc1 | active
C[C@@H]1CN([C@H](C)CO)C(=O)c2cc(C#CCc3ccccc3)cnc2O[C@@H]1CN(C)C(=O)C1CCOCC1 | inactive
CCc1ccc(-c2cc3c(=O)n(CC(=O)NCCN4CCOCC4)nc(C)n3n2)cc1 | inactive
C[C@H](CO)N1C[C@H](C)[C@@H](CN(C)S(=O)(=O)c2cn(C)cn2)Oc2ccc(NC(=O)Cc3cn(C)c4ccccc34)cc2C1=O | inactive
O=C(C[C@@H]1C[C@@H]2c3cc(NC(=O)c4ccc5c(c4)OCO5)ccc3O[C@@H]2[C@H](CO)O1)NCC(F)(F)F | inactive
C[C@@H]1CCCCO[C@H](CN(C)S(=O)(=O)c2cccs2)[C@@H](C)CN([C@H](C)CO)C(=O)c2cc(NC(=O)Nc3cccc4ccccc34)ccc2O1 | inactive
